In PubChem BioAssay (NCATS):
Results filed as inconclusive are left out. A call without a number means that no potency is given here. Activity calls are given as the source filed them. Calls come from the whole dose curve; as a rule, active = well fitted curve in the direction sought with a large enough effect; inconclusive = small, poorly fitted or top-dose-only effect, or another doubt; inactive = no such curve, though single readings can be large; an effect the other way counts as inactive or inconclusive.

Columns and labels:
[1] = Quantitative High-Throughput drug screen in 47 multiple myeloma cell lines against the NCATS MIPE library collection: KMS12BM_JCRB cell viability assay (AID 1918971); note: nearly all actives have a fitted effect of over 35% in size
How it was run: (§1)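 CellTiter-Glo luminescence (ATP) after 48 h compound exposure, 37C/5% CO2; 500 cells/well; MIPE 4.0 approved/investigational drugs pinned in; DMSO = 100%, media only = 0% viability.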

[2] = Quantitative High-Throughput drug screen in 47 multiple myeloma cell lines against the NCATS MIPE library collection: MMM1_PLB cell viability assay (AID 1918976); note: nearly all actives have a fitted effect of over 35% in size
How it was run: (§2)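 500 cells/well per myeloma line exposed to pinned MIPE 4.0 compounds for 48 h at 37 °C, 5% CO2. Viability read as ATP by CellTiter-Glo luminescence, normalised to DMSO-only (100%) and media-only (0%) wells.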

[3] = Quantitative High-Throughput drug screen in 47 multiple myeloma cell lines against the NCATS MIPE library collection: NCIH929_DSMZ cell viability assay (AID 1918978); note: nearly all actives have a fitted effect of over 35% in size
How it was run: as §2

[4] = Quantitative High-Throughput drug screen in 47 multiple myeloma cell lines against the NCATS MIPE library collection: OCIMY1_PLB cell viability assay (AID 1918979); note: nearly all actives have a fitted effect of over 35% in size; for viability: series mostly up to about 46 µM
How it was run: as §2

[5] = Quantitative High-Throughput drug screen in 47 multiple myeloma cell lines against the NCATS MIPE library collection: MM1S_ATCC cell viability assay (AID 1918980); note: nearly all actives have a fitted effect of over 45% in size
How it was run: as §2

[6] = Quantitative High-Throughput drug screen in 47 multiple myeloma cell lines against the NCATS MIPE library collection: KMS12PE_JCRB cell viability assay (AID 1918972); note: nearly all actives have a fitted effect of over 30% in size; for viability: series mostly up to about 46 µM
How it was run: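 Myeloma cell lines, 500 cells per well, exposed to MIPE 4.0 library compounds for 48 h at 37C, 5% CO2. Viability from ATP by CellTiter-Glo luminescence; normalised to DMSO (100%) and media-only (0%) wells.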

[7] = Quantitative High-Throughput drug screen in 47 multiple myeloma cell lines against the NCATS MIPE library collection: KMS26_JCRB cell viability assay (AID 1918975); note: nearly all actives have a fitted effect of over 45% in size
How it was run: as §1

[8] = Quantitative High-Throughput drug screen in 47 multiple myeloma cell lines against the NCATS MIPE library collection: MOLP8_DSMZ cell viability assay (AID 1918977); note: nearly all actives have a fitted effect of over 45% in size
How it was run: as §2

[9] = Quantitative High-Throughput drug screen in 47 multiple myeloma cell lines against the NCATS MIPE library collection: KMS20_JCRB cell viability assay (AID 1918973); note: nearly all actives have a fitted effect of over 45% in size
How it was run: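 qHTS of the MIPE 4.0 collection: 500 myeloma cells/well, 48 h drug exposure at 37C in 5% CO2, then CellTiter-Glo for 5 min at room temperature before luminescence reading.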
Potency is the fitted concentration of half-maximal effect.

Structure (SMILES)	Potency [1]	Potency [2]	Potency [3]	Potency [4]	Potency [5]	Potency [6]	Potency [7]	Potency [8]	Potency [9]
Cc1nnc(C(=O)NC(C)(C)c2nc(C(=O)NCc3ccc(F)cc3)c(O)c(=O)n2C)o1	inactive	7.43 µM (active)	inactive	inactive	inactive	–	–	–	–
C[C@@H]1CN(c2c(F)c(N)c3c(=O)c(C(=O)O)cn(C4CC4)c3c2F)C[C@H](C)N1	inactive	–	inactive	–	inactive	inactive	–	–	–
CCN(CC)CC#CCOC(=O)C(O)(c1ccccc1)C1CCCCC1 (stereo unspecified)	inactive	–	inactive	inactive	–	26.4 µM (active)	–	–	–
Nc1nc(N)nc(-c2cc(Cl)ccc2Cl)n1	inactive	0.0526 µM (active)	inactive	inactive	–	inactive	–	–	–
CCC(=O)O[C@]1(C(=O)SCF)[C@H](C)C[C@H]2[C@@H]3C[C@H](F)C4=CC(=O)C=C[C@]4(C)[C@@]3(F)[C@@H](O)C[C@@]21C	inactive	–	–	–	–	inactive	inactive	inactive	–
CC(C)OC(=O)OCOP(=O)(CO[C@H](C)Cn1cnc2c(N)ncnc21)OCOC(=O)OC(C)C	7.43 µM (active)	–	–	–	23.5 µM (active)	29.6 µM (active)	–	–	–
Cc1cccc(Nc2ccncc2S(=O)(=O)NC(=O)NC(C)C)c1	16.6 µM (active)	20.9 µM (active)	inactive	inactive	inactive	inactive	–	–	–
CCN(CC)CCn1c(=O)c(Cc2ccc(OC)cc2)nc2ccccc21	inactive	–	inactive	inactive	inactive	inactive	inactive	–	–
CCC(=O)O[C@]1(C(=O)CCl)[C@@H](C)C[C@H]2[C@@H]3CCC4=CC(=O)C=C[C@]4(C)[C@@]3(F)[C@@H](O)C[C@@]21C	14.8 µM (active)	–	inactive	inactive	–	16.6 µM (active)	inactive	–	–
O[C@@H](CNC[C@H](O)[C@H]1CCc2cc(F)ccc2O1)[C@@H]1CCc2cc(F)ccc2O1	23.5 µM (active)	23.5 µM (active)	23.5 µM (active)	–	20.9 µM (active)	14.8 µM (active)	26.4 µM (active)	–	–
CS(=O)(=O)c1ccc([C@@H](O)[C@@H](CO)NC(=O)C(Cl)Cl)cc1	inactive	–	–	inactive	7.43 µM (active)	2.35 µM (active)	inactive	–	–
COc1ncnc(NS(=O)(=O)c2ccc(N)cc2)c1OC	inactive	–	inactive	inactive	23.5 µM (active)	inactive	inactive	inactive	–
COc1ccc2cc3[n+](cc2c1OC)CCc1cc2c(cc1-3)OCO2	6.62 µM (active)	6.62 µM (active)	–	–	14.8 µM (active)	16.6 µM (active)	5.9 µM (active)	14.8 µM (active)	–
COC(=O)Nc1nc2ccc(Sc3ccccc3)cc2[nH]1	2.35 µM (active)	18.7 µM (active)	8.33 µM (active)	3.32 µM (active)	2.09 µM (active)	0.833 µM (active)	18.7 µM (active)	13.2 µM (active)	–
CC1(C)[C@H](C(=O)O)N2C(=O)C[C@H]2S1(=O)=O	inactive	–	inactive	–	26.4 µM (active)	inactive	inactive	–	–
CN1CCCC(n2nc(Cc3ccc(Cl)cc3)c3ccccc3c2=O)CC1 (stereo unspecified)	4.18 µM (active)	8.33 µM (active)	0.935 µM (active)	–	0.662 µM (active)	–	3.72 µM (active)	–	–
COc1ccc2c(c1)c(CC(=O)OCC(=O)O)c(C)n2C(=O)c1ccc(Cl)cc1	inactive	4.18 µM (active)	inactive	inactive	–	inactive	–	–	–
COC(=O)Nc1nc2ccc(C(=O)c3ccccc3)cc2[nH]1	1.48 µM (active)	–	3.72 µM (active)	0.833 µM (active)	3.72 µM (active)	–	8.33 µM (active)	–	1.32 µM (active)
CO[C@@H]1[C@@H](OC(N)=O)[C@@H](O)[C@H](Oc2ccc3c(O)c(NC(=O)c4ccc(O)c(CC=C(C)C)c4)c(=O)oc3c2C)OC1(C)C	2.96 µM (active)	–	–	inactive	–	–	9.35 µM (active)	–	–
COc1cc2c(Nc3ccc(Br)cc3F)ncnc2cc1OCC1CCN(C)CC1	18.7 µM (active)	–	8.33 µM (active)	–	23.5 µM (active)	–	–	–	9.35 µM (active)
CC(C)(C)C(=O)OCOP(=O)(COCCn1cnc2c(N)ncnc21)OCOC(=O)C(C)(C)C	0.935 µM (active)	18.7 µM (active)	0.209 µM (active)	11.8 µM (active)	2.09 µM (active)	–	6.62 µM (active)	–	2.64 µM (active)
Cc1cccc(N(C)C(=S)Oc2ccc3ccccc3c2)c1	inactive	–	inactive	inactive	–	–	inactive	–	–

Structure (SMILES)	Potency [1]	Potency [2]	Potency [3]	Potency [4]	Potency [5]	Potency [6]	Potency [7]	Potency [8]	Potency [9]
COc1cccc(N(C)C(=S)Oc2ccc3c(c2)CCCC3)n1	inactive	–	inactive	inactive	18.7 µM (active)	–	inactive	inactive	–
COc1cc2ncnc(Nc3cccc(Cl)c3)c2cc1OC	26.4 µM (active)	11.8 µM (active)	–	–	0.0743 µM (active)	20.9 µM (active)	23.5 µM (active)	20.9 µM (active)	–
CO[C@@]12[C@H](COC(N)=O)C3=C(C(=O)C(C)=C(N)C3=O)N1C[C@@H]1N[C@@H]12	23.5 µM (active)	23.5 µM (active)	26.4 µM (active)	–	0.264 µM (active)	–	23.5 µM (active)	–	–
CN(C)CCc1c[nH]c2ccc(CS(=O)(=O)N3CCCC3)cc12	inactive	–	inactive	inactive	–	–	inactive	–	–
NC(=O)c1ccc2[nH]ccc2c1	inactive	–	inactive	inactive	–	inactive	inactive	–	–
CCCCCCNC(=O)n1cc(F)c(=O)[nH]c1=O	4.69 µM (active)	–	11.8 µM (active)	inactive	20.9 µM (active)	–	–	–	inactive
CC(C)OC(=O)C(C(=O)OC(C)C)=C1SC=CS1	14.8 µM (active)	–	inactive	inactive	–	inactive	0.003 µM (active)	–	–
CNS(=O)(=O)CCc1ccc2[nH]cc(C3CCN(C)CC3)c2c1	2.64 µM (active)	–	0.332 µM (active)	–	0.469 µM (active)	–	2.96 µM (active)	–	0.935 µM (active)
CCc1cc(C(N)=S)ccn1	inactive	–	–	inactive	–	inactive	–	–	–
CCc1c2c(nc3ccc(OC(=O)N4CCC(N5CCCCC5)CC4)cc13)-c1cc3c(c(=O)n1C2)COC(=O)[C@]3(O)CC	0.264 µM (active)	0.935 µM (active)	16.6 µM (active)	–	1.32 µM (active)	0.526 µM (active)	0.166 µM (active)	–	–
COCCCOc1cc(C[C@@H](C[C@H](N)[C@@H](O)C[C@H](C(=O)NCC(C)(C)C(N)=O)C(C)C)C(C)C)ccc1OC	–	–	inactive	–	0.0743 µM (active)	inactive	inactive	–	–
O=C(O)c1cn(C2CC2)c2cc(N3CCNCC3)c(F)cc2c1=O	–	–	inactive	inactive	–	inactive	–	inactive	inactive
COc1cnc(NS(=O)(=O)c2ccc(N)cc2)nc1	–	–	–	inactive	29.6 µM (active)	14.8 µM (active)	inactive	–	–
CCCN[C@H]1CCc2nc(N)sc2C1	–	–	–	inactive	0.833 µM (active)	–	–	–	inactive
CCOc1cc(N)c(Cl)cc1C(=O)NCC1CN(Cc2ccc(F)cc2)CCO1 (stereo unspecified)	–	–	inactive	inactive	–	inactive	–	inactive	–
CC(C)Cn1cnc2c(N)nc3ccccc3c21	14.8 µM (active)	16.6 µM (active)	–	inactive	4.69 µM (active)	–	–	–	–
CC(C(=O)O)c1ccc2c(c1)CC(=O)c1ccccc1S2 (stereo unspecified)	inactive	–	inactive	inactive	2.96 µM (active)	–	–	–	–
CC(=O)[C@H]1CC[C@H]2[C@@H]3CC=C4C[C@@H](O)CC[C@]4(C)[C@H]3CC[C@]12C	–	–	inactive	inactive	inactive	inactive	–	–	–
CC(=O)[C@H]1CC[C@H]2[C@@H]3CCC4=CC(=O)CC[C@]4(C)[C@H]3CC[C@]12C	–	–	inactive	–	3.72 µM (active)	–	–	–	–
CC[C@H](C)C(=O)O[C@H]1C[C@@H](C)C=C2C=C[C@H](C)[C@H](CC[C@@H]3C[C@@H](O)CC(=O)O3)[C@H]21	–	14.8 µM (active)	–	inactive	16.6 µM (active)	inactive	–	–	–
Nc1ccc(S(=O)(=O)Nc2ccccn2)cc1	–	–	inactive	inactive	–	inactive	inactive	inactive	inactive
Nc1nc(N)c2nc(CNc3ccc(C(=O)NC(CCC(=O)O)C(=O)O)cc3)cnc2n1 (stereo unspecified)	–	–	inactive	inactive	0.0132 µM (active)	–	0.0264 µM (active)	–	–
